The supplement of paper PMC6897291
Several values for one entry are separate records, joined by “and”; a condition that tells them apart may be missing. Equal entries are not always repeated. Structures can show the parent of a compound that is named as a salt.

Columns and labels:
U-2932 [1] = experiment: growth inhibition by drug alone (1 - RLU/untreated control) (fraction); higher = stronger inhibition; settings: 177Lu-lilotomab satetraxetan 0 ug/ml
How it was run: (§1)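 A radiolabelled anti-CD37 antibody conjugate (~600 MBq/mg) was applied for 18 h at 0.5 µg/ml to RIVA and 1 µg/ml to U-2932 cells, with untreated cells run alongside. All cells were washed and seeded at 3,000 cells/well onto library-printed plates at 10/100 nM (RIVA) or 10/1,000 nM (U-2932). Growth inhibition was based on RealTime-Glo luminescence compared with untreated no-drug wells. Daily reads began on day 3 after 1 h at 37°C, with each value being 1 − RLU/mean of the 48 such wells on that plate.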

RIVA [2] = experiment: as above; settings: 177Lu-lilotomab satetraxetan 0 ug/ml
How it was run: as §1

U-2932 [3] = experiment: growth inhibition by drug plus 177Lu-lilotomab satetraxetan (1 - RLU/untreated control) (fraction); higher = stronger inhibition; settings: 177Lu-lilotomab satetraxetan 1 ug/ml
How it was run: as §1

RIVA [4] = experiment: as above; settings: 177Lu-lilotomab satetraxetan 0.5 ug/ml
How it was run: as §1

Compound | growth inhibition by drug alone (U-2932 [1]; 10 nM, time (day): 4) | growth inhibition by drug alone (U-2932 [1]; 1000 nM, time (day): 3) | growth inhibition by drug alone (U-2932 [1]; 1000 nM, time (day): 5) | growth inhibition by drug alone (U-2932 [1]; 1000 nM, time (day): 6) | growth inhibition by drug alone (RIVA [2]; 10 nM, time (day): 5) | growth inhibition by drug alone (RIVA [2]; 10 nM, time (day): 6) | growth inhibition by drug plus 177Lu-lilotomab satetraxetan (U-2932 [3]; 10 nM, time (day): 3) | growth inhibition by drug plus 177Lu-lilotomab satetraxetan (U-2932 [3]; 10 nM, time (day): 5) | growth inhibition by drug plus 177Lu-lilotomab satetraxetan (U-2932 [3]; 1000 nM, time (day): 3) | growth inhibition by drug plus 177Lu-lilotomab satetraxetan (U-2932 [3]; 1000 nM, time (day): 6) | growth inhibition by drug plus 177Lu-lilotomab satetraxetan (RIVA [4]; 10 nM, time (day): 3) | growth inhibition by drug plus 177Lu-lilotomab satetraxetan (RIVA [4]; 10 nM, time (day): 4) | growth inhibition by drug plus 177Lu-lilotomab satetraxetan (RIVA [4]; 10 nM, time (day): 5) | growth inhibition by drug plus 177Lu-lilotomab satetraxetan (RIVA [4]; 10 nM, time (day): 6) | growth inhibition by drug plus 177Lu-lilotomab satetraxetan (RIVA [4]; 100 nM, time (day): 3) | growth inhibition by drug plus 177Lu-lilotomab satetraxetan (RIVA [4]; 100 nM, time (day): 4) | growth inhibition by drug plus 177Lu-lilotomab satetraxetan (RIVA [4]; 100 nM, time (day): 5) | growth inhibition by drug plus 177Lu-lilotomab satetraxetan (RIVA [4]; 100 nM, time (day): 6) | growth inhibition by drug alone (RIVA [2]; 10 nM, time (day): 3) | growth inhibition by drug alone (RIVA [2]; 10 nM, time (day): 4) | growth inhibition by drug alone (RIVA [2]; 100 nM, time (day): 3) | growth inhibition by drug alone (RIVA [2]; 100 nM, time (day): 4) | growth inhibition by drug alone (RIVA [2]; 100 nM, time (day): 5) | growth inhibition by drug alone (RIVA [2]; 100 nM, time (day): 6) | growth inhibition by drug plus 177Lu-lilotomab satetraxetan (U-2932 [3]; 10 nM, time (day): 4) | growth inhibition by drug plus 177Lu-lilotomab satetraxetan (U-2932 [3]; 10 nM, time (day): 6) | growth inhibition by drug plus 177Lu-lilotomab satetraxetan (U-2932 [3]; 1000 nM, time (day): 4) | growth inhibition by drug plus 177Lu-lilotomab satetraxetan (U-2932 [3]; 1000 nM, time (day): 5) | growth inhibition by drug alone (U-2932 [1]; 10 nM, time (day): 3) | growth inhibition by drug alone (U-2932 [1]; 10 nM, time (day): 5) | growth inhibition by drug alone (U-2932 [1]; 10 nM, time (day): 6) | growth inhibition by drug alone (U-2932 [1]; 1000 nM, time (day): 4)
C/C(=C\C(=O)Nc1ccccc1C(=O)O)c1ccc2ccccc2c1 | 0.0133 and 0.0332 | -0.0224 and -0.014 | -0.0613 and -0.0571 | -0.273 and -0.127 | -0.0819 and -0.194 | -0.258 and -0.514 | -0.0301 and -0.033 | 0.025 and 0.0323 | -0.0817 and -0.0426 | 0.0333 and 0.0305 | 0.404 and 0.42 | 0.545 and 0.538 | 0.571 and 0.547 | 0.581 and 0.558 | 0.399 and 0.427 | 0.502 and 0.474 | 0.502 and 0.482 | 0.484 and 0.467 | – | – | – | – | – | – | – | – | – | – | – | – | – | –
COc1c(C)c2c(c(O)c1C/C=C(\C)CCC(=O)O)C(=O)OC2 [Mycophenolic (Mycophenolate)] | – | – | – | – | 0.06 | -0.0787 | 0.128 | 0.191 | 0.759 | 0.662 | 0.534 | 0.601 | 0.625 | 0.635 | 0.712 | 0.719 | 0.736 | 0.739 | 0.102 | 0.108 | 0.409 | 0.362 | 0.284 | 0.202 | 0.131 | 0.311 | 0.81 | 0.733 | – | – | – | –
N#CCNC(=O)c1ccc(-c2ccnc(Nc3ccc(N4CCOCC4)cc3)n2)cc1 | – | – | – | – | – | – | -0.0778 | 0.0189 | 0.143 | 0.384 | 0.481 | 0.53 | 0.555 | 0.562 | 0.347 | 0.434 | 0.447 | 0.446 | – | – | – | – | – | – | -0.021 | 0.13 | 0.174 | 0.206 | – | – | – | –
CCN[C@H]1C[C@H](C)S(=O)(=O)c2sc(S(N)(=O)=O)cc21 [Dorzolamide HCL] | – | – | – | – | -0.166 | -0.25 | -0.0513 | -0.00192 | 0.0973 | 0.279 | 0.311 | 0.443 | 0.471 | 0.489 | 0.267 | 0.375 | 0.389 | 0.37 | -0.103 | -0.133 | -0.0335 | -0.0982 | -0.134 | -0.179 | -0.0344 | 0.152 | 0.164 | 0.191 | – | – | – | –
Cc1ccc(-c2csc3ncnc(SCCC(=O)O)c23)cc1 | – | – | – | – | -0.266 | -0.425 | -0.0558 | 0.0127 | -0.0374 | 0.16 | 0.458 | 0.495 | 0.522 | 0.525 | 0.365 | 0.436 | 0.45 | 0.472 | -0.135 | -0.215 | -0.333 | -0.33 | -0.376 | -0.529 | -0.00644 | 0.0699 | 0.018 | 0.0424 | – | – | – | –
CC(C)c1onc(-c2c(Cl)cccc2Cl)c1COc1ccc(/C=C/c2cccc(C(=O)O)c2)c(Cl)c1 | – | – | – | – | 0.0301 | -0.185 | 0.0329 | 0.0726 | -0.0283 | 0.0113 | 0.473 | 0.542 | 0.562 | 0.583 | 0.522 | 0.552 | 0.554 | 0.538 | 0.157 | 0.0681 | 0.0922 | 0.0619 | 0.0293 | -0.0245 | 0.0686 | 0.0791 | 0.0526 | 0.0247 | – | – | – | –
CC(=O)c1c(C)c2cnc(Nc3ccc(N4CCNCC4)cn3)nc2n(C2CCCC2)c1=O | – | – | – | – | -0.148 | -0.339 | -0.0112 | 0.0227 | -0.111 | -0.0632 | 0.392 | 0.527 | 0.548 | 0.545 | 0.281 | 0.427 | 0.426 | 0.392 | -0.0338 | -0.0722 | -0.149 | -0.13 | -0.138 | -0.285 | 0.0266 | 0.0699 | -0.00616 | -0.0131 | – | – | – | –
C[C@]12CCC(=O)C=C1CC[C@@H]1[C@@H]2[C@@H](O)C[C@@]2(C)[C@H]1CC[C@]2(O)C(=O)CO [Hydrocortisone (Cortisol)] | 0.0854 | 0.303 | 0.221 | 0.167 | -0.194 | -0.593 | 0.0227 | 0.119 | 0.281 | 0.362 | – | – | – | – | – | – | – | – | -0.0911 | -0.0297 | -0.515 | -0.297 | -0.373 | -0.697 | 0.0897 | 0.139 | 0.288 | 0.293 | 0.112 | 0.0156 | -0.0358 | 0.304
C[S+]([O-])c1ccc(-c2nc(-c3ccc(F)cc3)c(-c3ccncc3)[nH]2)cc1 (stereo unspecified) | – | – | – | – | -0.0545 | -0.284 | 0.103 | 0.206 | 0.441 | 0.374 | 0.668 | 0.678 | 0.684 | 0.677 | 0.322 | 0.441 | 0.432 | 0.451 | -0.0319 | 0.0179 | -0.128 | -0.0437 | -0.0833 | -0.227 | 0.123 | 0.225 | 0.358 | 0.325 | – | – | – | –
CC(=O)O[C@H]1C(=O)[C@@]2(C)[C@H]([C@H](OC(=O)c3ccccc3)[C@]3(O)C[C@H](OC(=O)[C@H](O)[C@@H](NC(=O)c4ccccc4)c4ccccc4)C(C)=C1C3(C)C)[C@]1(OC(C)=O)CO[C@@H]1C[C@@H]2O [Paclitaxel (Taxol)] | – | – | – | – | 0.965 | 0.967 | 0.818 | 0.866 | 0.955 | 0.986 | 0.961 | 0.977 | 0.983 | 0.986 | 0.968 | 0.979 | 0.984 | 0.986 | 0.943 | 0.957 | 0.949 | 0.962 | 0.969 | 0.972 | 0.846 | 0.883 | 0.97 | 0.979 | – | – | – | –
